# IDH1 R132H inh = human IDH1 R132H inhibition | 0.093% of 390,000 active | O75874 | Potency, µM (titrated, usually from 76.6 µM), inactives show top-dose activity change, negative = inhibition, usual class: inhibitors | IDH1-R132H enzyme, NADPH consumption, diaphorase/resazurin fluorescence; note: potency is the fitted concentration of half-maximal effect; nearly all actives have a fitted effect of over 65% in size
# Target sequence (O75874 whole entry R132H, stated change not applied): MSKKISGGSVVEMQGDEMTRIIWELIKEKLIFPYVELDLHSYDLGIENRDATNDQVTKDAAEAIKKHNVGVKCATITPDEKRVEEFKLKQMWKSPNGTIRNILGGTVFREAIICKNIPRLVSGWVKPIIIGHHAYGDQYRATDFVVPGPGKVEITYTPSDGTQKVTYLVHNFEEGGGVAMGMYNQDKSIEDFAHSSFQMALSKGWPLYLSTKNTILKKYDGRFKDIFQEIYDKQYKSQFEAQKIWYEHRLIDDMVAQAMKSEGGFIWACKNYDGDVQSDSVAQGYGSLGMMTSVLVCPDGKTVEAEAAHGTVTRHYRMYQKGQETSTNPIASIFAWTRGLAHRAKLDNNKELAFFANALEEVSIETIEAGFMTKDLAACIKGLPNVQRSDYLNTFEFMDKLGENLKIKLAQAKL
#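 IDH1-R132H (0.5 ug/mL) preincubated 30 min with compound, then NADPH (0.016 mM) and alpha-KG (2 mM) added; 80 min at RT, pH 7.5. Remaining NADPH coupled via diaphorase/resazurin to fluorescence (540/590 nm); concentration-response curves normalized to no-enzyme control.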
# rTrxR1 inhibitor = blocks rat thioredoxin reductase 1 | O89049 | recombinant rTrxR1, NADPH fluorescence consumption, selenite substrate | Potency, µM (highest dose often 114 µM), for the others: at the highest dose activity change, negative = inhibition, most hits filed as inhibitors | 1% of 390,000 active; note: potency is the fitted concentration of half-maximal effect; nearly all actives have a fitted effect of over 65% in size
#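 Rat TrxR1 (90 nM in the dispensed reagent) was pre-reduced with 400 uM NADPH for 5 min at room temperature, then incubated with compound for 15 min. After 400 uM selenite was added, NADPH fluorescence (Ex 340/Em 450 nm) was followed for 8 min.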
# GLS inh = inhibitors of human glutaminase (GLS); O94925; GLS enzymatic activity, qHTS titration; Potency, µM (highest dose often 45.5 µM), for inactives: at the highest dose activity change, negative = inhibition, most hits filed as inhibitors; 0.21% of 410,000 active; note: potency is the fitted concentration of half-maximal effect
#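 hKGA in 45 mM KH2PO4 (pH 8.2), 0.02% Tween-20 with compound, then 1mM L-Glutamine (stock as added) plus glutamate oxidase/HRP/Amplex red coupling mix. Fluorescence read initially and after 30 min at RT; signal change reflects glutamate formation.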
# LDHA inh = blocks human lactate dehydrogenase A; P00338; activity change, % (values are at about 110 or 230 µM); 0.15% of 480,000 active; purified LDHA, NADH/diaphorase-resazurin fluorescence; active compounds read low; in the data active = activity change below about -30%; inconclusive = mostly about -25% to -30%;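 note: plate controls were DMSO wells for no effect and wells without enzyme for full effect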
#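 Resorufin fluorescence (ex540/em590), read at 0 and 20 min after diaphorase/resazurin addition, reports the NADH left after a 5 min room-temperature reaction of 2 nM human LDH5 with 0.06 mM NADH and 0.2 mM pyruvate.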
# PKM2 activator = increases activity of human pyruvate kinase M2; P14618; purified PKM2, Kinase-Glo ATP luminescence, activation; response scale: 0% is enzyme alone, no compound; Potency, µM (doses to about 57.5 µM), inactives show top-dose activation, most hits filed as activators; 0.34% of 260,000 active; note: potency is the fitted concentration of half-maximal effect; nearly all actives have a fitted effect of over 55% in size
#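 ATP formation by purified human PK-M2, quantified via coupled luciferase luminescence after 1 h at room temperature with 0.1 mM ADP and 0.5 mM PEP final.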
# TrxR1 substrate = is turned over as a substrate by rat TrxR1; O89049; purified TrxR1 substrate turnover, NADPH consumption readout; Potency, µM (series often up to 114 µM), for the others: at the top dose activity change, negative = substrate turnover; 0.01% of 390,000 active; AID 588456; note: potency is the fitted concentration of half-maximal effect; nearly all actives have a fitted effect of over 50% in size
#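 Rat TrxR1, dispensed at 90 nM, was prereduced with 400 uM NADPH (final) for 5 min at ~22 deg C, then incubated with compound 15 min before 400 uM selenite. A first-read NADPH fluorescence drop versus no-compound background flagged substrates.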
# Active calls of the source: *; u = inconclusive; x = not tested or not shown; [ ] = remark or other dose. Only some compounds are listed: those with a hit (about 1.4% of all), similar ones and a draw of the others. Unless noted, calls come from the whole dose curve; as a rule, active = well fitted curve in the direction sought with a large enough effect; inconclusive = small, poorly fitted or top-dose-only effect, or another doubt; inactive = no such curve, though single readings can be large; an effect the other way counts as inactive or inconclusive. Unless noted, % is set by controls: 0 for no effect and ±100 for the full control effect.
SMILES,IDH1 R132H inh,rTrxR1 inhibitor,GLS inh,LDHA inh,PKM2 activator,TrxR1 substrate
O=C(CSc1ccc(-c2ccco2)nn1)Nc1ccc(F)cc1,6%,32µM*,3%,-3,30%,8%
O=C1CN(C(=O)COC(=O)/C=C/c2ccco2)c2ccccc2N1,-5%,-23%,28%,-7,-1%,4%[57.1 µM]
Nc1ncnc2oc(-c3ccco3)c(-c3ccco3)c12,6%,-43%[57.1 µM],u,7,u,48%
O=C(NCc1ccc2c(c1)OCO2)c1nc(S(=O)(=O)Cc2ccccc2)ncc1Cl,-4%,11µM*,-3%,-6,x,3%
Cc1ccc(C(=O)NNc2ncnc3c2cnn3C)cc1,2%,35%[57.1 µM],5µM*,4,-4%,10%[57.1 µM]
COC(CN(C(=O)CCl)C(C(=O)NC1CCCC(C)C1C)c1ccc(C)cc1)OC (stereo not given),-1%,56µM*,0%,-4,-4%,-7%
CCOc1ccc(CN(C)C(=O)CCl)cc1,-2%,18µM*,-3%,0,-6%,13%[57.1 µM]
N#C/C(=C\c1ccc(O)c(O)c1)C(=O)c1ccc(O)c(O)c1,-9%,u,4%,-90*,x,u
CC(=O)c1sc(NC(=O)c2ccc(Br)o2)nc1C,11%,-3%,-7%,-2,-35%,-6%
CCCC(=O)Nc1ccc2nc(SCC(=O)Nc3nccs3)sc2c1,11%,19%,4%,-35*,5%,6%[57.1 µM]
O=C(c1ccc(=O)oc1)N1CCOCC1,-5%,-20%,11µM*,7,-2%,7%
O=C(Nc1c(Cl)cccc1Cl)C1=C(c2ccccc2)S(=O)(=O)CCO1,x,x,x,2,x,x
Cc1[nH]c(SC(C)C(=O)Nc2cccc(S(=O)(=O)N(C)C)c2)nc1Cc1ccccc1 (stereo not given),x,x,x,-1,x,x
CCN(CC)c1ccc(/C=C2\SC(=O)N(C(C)C)C2=O)o1,4%,4µM*,-1%,22,13µM*,-19%[57.1 µM]
Cc1ccc(N(Cc2cc3ccc(C)cc3[nH]c2=O)S(C)(=O)=O)c(C)c1,7%,13%,3%,3,22µM*,2%
C=C(C)COc1ccccc1N,x,x,x,1,x,x
CC(C)c1nnc(NC(=O)c2nc(S(=O)(=O)Cc3ccc(F)cc3)ncc2Cl)s1,5%,32µM*,-13%,0,x,5%
O=C1c2ccccc2C(=O)N1OS(=O)(=O)c1ccc(F)cc1,1%,21%,19%,2,4%[0.46 µM],0%
CCOc1ccc(CC(=O)Nc2cc(=O)n(C)c(=O)n2C)cc1,3%,5%[57.1 µM],-13%,-5,u,-6%[57.1 µM]
O=[N+]([O-])c1ccc(NCCCNS(=O)(=O)c2ccc(Cl)cc2)c(Cl)c1,-6%,25%,-5%,0,14µM*,-5%
Cc1ccc(C)c(S(=O)(=O)N2CCN(C(=O)/C=C/c3ccco3)CC2)c1,-8%,7.9µM*,-14%,-6,x,2%
Cc1ccc(CSc2nn3c(=O)c(C)nnc3s2)cc1,6%,-13%,4%,-9,28%,-10%
COc1ccc(-c2noc(CSc3nc4ccc(Cl)cc4o3)n2)cc1,x,x,x,1,x,x
CCOc1ccc(S(=O)(=O)N2CCN(C(C(=O)O)c3c[nH]c4cc(F)ccc34)CC2)cc1 (stereo not given),x,x,x,1,x,x
CC1Sc2ccc(S(=O)(=O)CCC(=O)NCCC3=CCCCC3)cc2NC1=O (stereo not given),x,x,x,1,x,x
SMILES,IDH1 R132H inh,rTrxR1 inhibitor,GLS inh,LDHA inh,PKM2 activator,TrxR1 substrate
C#CCN1C(=O)C(O)(CC(=O)/C=C/c2ccco2)c2ccccc21 (stereo not given),6%,40µM*,-16%,2,9%,-5%
O=C(Nc1ccc2nc(SCc3cccc4ccccc34)sc2c1)c1ccc(Cl)cc1,x,x,x,2,x,x
COc1ccc(C(=O)CSc2ccc(-c3ccco3)nn2)cc1,7%,u,7%,-1,22%,-8%
CC1(C)CC(=O)C2=C(C1)Nc1ccccc1S2,9%,25%[57.1 µM],10µM*,-11,1%,6%[57.1 µM]
COCC(=O)n1nc(-c2ccco2)nc1NCc1ccccc1Cl,x,12%,1%,-11,x,4%
CS(=O)(=O)N(CC(=O)Nc1ccc(Br)cc1)c1cccc(Cl)c1Cl,x,x,x,-21,x,x
CCOc1ccc(C(=O)NC2C(=O)N3C(C(=O)O)=C(COC(C)=O)CSC23)cc1OCC (stereo not given),7%,56µM*,8%,-2,x,-6%
CC1CCN(CCOCCOc2ccc(Cl)cc2Br)CC1,4%,22%,6%,-34*,-6%,13%
Cn1ccs/c1=N\S(=O)(=O)c1ccc(Br)cc1,-1%,-2%[57.1 µM],-1%,1,16µM*,8%[57.1 µM]
CN(CCC#N)C(=O)COC(=O)c1c2c(nc3ccccc13)/C(=C\c1ccco1)CC2,1%,u,11µM*,11,x,0%
CCOC(=O)N1CCC(N2CCN(S(=O)(=O)CC)CC2)CC1,-8%,u,0%,-34*,1%,10%
Cc1ccc(C(=O)c2sc(Nc3ccccc3)nc2N)c(C)c1,x,x,x,-1,x,x
COc1cccc(CN2CCN(c3ccc(F)cc3)C2=O)c1,13%,7%,-10%,2,28µM*,4%
COc1ccc(CN(C(=O)/C=C/c2ccco2)C2CCS(=O)(=O)C2)cc1OC (stereo not given),1%,16µM*,-6%,-3,0%[0.46 µM],-12%
O=C(/C=C/c1ccco1)NCC1(c2ccccc2)CCCC1,9%,u,0%,1,6%,-7%
CCCNC(=O)c1ccc(S(=O)(=O)c2ccc(OC)cc2)c([N+](=O)[O-])c1,2%,u,-4%,16,x,6%
CN1CCN(C(=O)C2CCCN(S(=O)(=O)c3ccc(Cl)cc3)C2)CC1 (stereo not given),9%,23%,8%,-33*,1%,13%
CC(/C=N/NC(=O)Cc1cccn1C)=C\c1ccccc1,2%,50µM*,10%,-5,-2%,-7%
N#Cc1c(-c2cccs2)nc(SCc2ccc(Cl)cc2)[nH]c1=O,-2%,23%[57.1 µM],-28%,u,32µM*,8%[57.1 µM]
Cc1cccc(NC(=O)CCN2CCN(Cc3cccc4ccccc34)CC2)c1,x,x,x,7,x,x
COc1ccc(C(=O)c2no[n+]([O-])c2C(=O)c2ccc(OC)cc2)cc1,-2%,0.63µM*,5%,3,14%,-6%
O=C(Nc1nc(-c2ccc(Cl)s2)cs1)C1CCN(C(=O)C2CC2)CC1,x,x,x,0,x,x
N#CC(C#N)=C1C=CC=CN1/C(=C\c1ccco1)C(=O)c1ccc(Cl)cc1,-8%,0.5µM*,11%,-2,24%,-10%
NC1=NC(=O)/C(=C/c2cccc(F)c2)S1,-11%,18%,-4%,-7,x,-3%
CCSc1ncc(Cl)c(C(=O)Nc2sc3c(c2C(=O)NCCCOC)CCCC3)n1,-2%,19%,5%,-8,x,13%[0.457 µM]

# Compound activity as filed in PubChem BioAssay.
